The values below come from PubChem BioAssay.

Inconclusive results are not listed. Active and inactive are the calls of the source. Unless noted, no rule for the calls is given here.

The nature of experiment [1]: growth inhibition of DIPG glioma cells, dose response, cell-based, SU-DIPG-XVII, MIPE5.0, CellTiter-Glo, qHTS (AID 1347060; cut-off not given, nearly all actives have AC50 up to about 26 µM;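 as to AC50: cells exposed to compound for 48 hours before viability readout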). The following applies: SU-DIPG-XVII viability, CellTiter-Glo ATP luminescence. Background: ATP-based viability assays read luminescence as a measure of living cells.
Experiment [2] is described as follows: growth inhibition of DIPG glioma cells, dose response, cell-based, SU-DIPG-XIII, MIPE4.0, CellTiter-Glo, qHTS (AID 1347061; cut-off not given, nearly all actives have AC50 up to about 37 µM;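 also: cells exposed to compound for 48 hours before readout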). Conditions: SU-DIPG-XIII viability, CellTiter-Glo ATP luminescence.
The nature of experiment [3]: SU-DIPG-VI glioma cell viability, MIPE4.0 library, CellTiter-Glo luminescence, qHTS (AID 1347066; cut-off not given, nearly all actives have AC50 up to about 30 µM;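 also: cells exposed to compound for 48 hours before readout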). Conditions: CellTiter-Glo ATP luminescence.
The subject of experiment [4] is Hepatitis C virus NS3 helicase. Nature of the experiment: HCV NS3 helicase inhibitors, primary screen, biochemical, fluorescence polarization, LOPAC1280 library (AID 687035; in the data active = inhibition above about 37%). The following applies: Purified HCV NS3 helicase, Cy5-dT15 ssDNA binding fluorescence polarization; stronger effect = higher value; concentration not given here. For orientation: In fluorescence polarisation assays a small probe gives low polarisation when free and higher when bound to something large.

Experiment [5] can be described thus: Cy5 fluorescence quenching or enhancement artefacts, artefact control for HCV NS3 helicase inhibitor project, biochemical, LOPAC1280 (AID 687037). Conditions: Cy5-DNA-NS3h complex fluorescence interference counterscreen.
The test system of experiment [6] is Aerobactin synthetase IucA (Klebsiella pneumoniae). Nature of the experiment: IucA aerobactin synthetase inhibitors, biochemical, Tocris library, absorbance (AID 1345561).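 Also: 100% = enzyme without compound and 0% = no enzyme.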 Conditions: purified IucA enzyme assay, absorbance (OD) read-out; stronger effect = lower value;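 tested at 8 µM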.
Experiment [7] can be described thus: polyglutamine-triggered caspase-3 activation inhibitors, cell-based (AID 1583). The following applies: polyglutamine-induced caspase-3 activation, cell assay; stronger effect = higher value;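 tested at 10 µM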.
Experiment [8] is described as follows: suppressors of polyQ aggregation in yeast, 75Q-TubU reporter (AID 1593). Conditions: Yeast 75Q polyglutamine aggregation reporter.
The nature of experiment [9]: inhibitors of mitochondrial cytochrome c release, biochemical, purified mitochondria (AID 1603).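 Also: mouse liver mitochondria challenged with calcium chloride; signal normalized to the plate average as 100%.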 Conditions: stronger effect = lower value.
Experiment [10] in a line: circadian clock period modulators, cell-based, LOPAC library, luminescence reporter (AID 2774).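 Also: values are relative to mean of DMSO wells on each plate.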 The following applies: circadian reporter cells, at 7 µM, actives lie on both sides.
Experiment [11] concerns Neuropilin-2 / VEGF-C interaction (human). Briefly: inhibitors of NRP2–VEGF-C binding, biochemical, microplate binding format, z-score (AID 743281). Conditions: microplate NRP2/VEGF-C binding assay; stronger effect = lower value.
Experiment [12] is described as follows: SU-DIPG-XXV glioma cell viability, MIPE5.0 library, qHTS (AID 1347068; cut-off not given, nearly all actives have IC50 up to about 30 µM). Background: qHTS replaces the single test concentration by a dilution series.
Experiment [13] in a line: viability loss in pontine glioma line – cell-based, SU-DIPG-XXV, MIPE5.0, CellTiter-Glo, qHTS, dose response (AID 1347065; cut-off not given, nearly all actives have AC50 up to about 26 µM;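 also: cells exposed to compound for 48 hours before ATP readout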). The following applies: CellTiter-Glo ATP luminescence.
Experiment [14] can be described thus: JHH-DIPG-1 glioma cell viability, MIPE5.0 library, CellTiter-Glo luminescence, qHTS (AID 1347067; cut-off not given, nearly all actives have AC50 up to about 26 µM;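 also: cells exposed to compound for 48 hours before readout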). The following applies: JHH-DIPG-1 glioma viability, CellTiter-Glo ATP luminescence.
A short description of experiment [15]: modifiers of HSF1 nuclear foci, imaging, Selleck Cancer Library (AID 1347162; in the data active = plate-normalised HSF1 focus index below about 0.46). Conditions: human cells, at 10 µM; SSMD: measured here: HSF1 foci SSMD mean; cell count: measured here: cell number; plate-normalised HSF1 focus index: stronger effect = lower value.

Take `COc1ccc(-c2nc3ccc(C4=NNC(=O)CC4C)cc3[nH]2)cc1` (centres undefined): the AC50 in experiment [1] was 16.6 µM (active). The call in experiment [2] and in [3] was inactive.
As to `O=C(O)COCCN1CCN(C(c2ccccc2)c2ccc(Cl)cc2)CC1` (centres undefined), in experiment [4], the inhibition is -1% (inactive). For the same compound, the fluorescence ratio (interference) in experiment [5] was 1 (inactive). The remaining activity in [6] is 109% (inactive). Also, the call in experiment [2] and in experiment [3] was inactive.
On to `Cc1ccc(/C(=C\CN2CCCC2)c2ccccn2)cc1`, for which the inhibition in experiment [7] is 21.1%; in experiment [4], 1% (inactive). This compound returned a score in experiment [8] of 1.45. In experiment [9], the cytochrome c release ratio was 1.11. For the same compound, the period change in [10] is 0.045 h (inactive). Moreover, in experiment [5], the fluorescence ratio (interference) is 1 (inactive). Moreover, in [6], the remaining activity is 77.2% (inactive).
Regarding `CC1(C)[C@H](C(=O)O)N2C(=O)C[C@H]2S1(=O)=O`, the result in [3] was inactive.
As to `CN1[C@@H]2CC(OC(=O)[C@H](CO)c3ccccc3)C[C@H]1[C@@H]1O[C@@H]12` (some centres undefined), the z-score in experiment [11] was -0.461 (inactive). Also, in [6], the remaining activity was 104% (inactive).
For `CC(C)c1c(C(=O)Nc2ccccc2)c(-c2ccccc2)c(-c2ccc(F)cc2)n1CC[C@@H](O)C[C@@H](O)CC(=O)O`, in [12], the compound was called inactive.
In the case of `CC(C)(C(=O)O)c1ccc(C(O)CCCN2CCC(C(O)(c3ccccc3)c3ccccc3)CC2)cc1` (centres undefined), the period change in [10] was 0.08 h (inactive). Besides, in experiment [4], the inhibition was -1% (inactive). Further, in experiment [5], the fluorescence ratio (interference) was 1.1 (inactive). For the same compound, in experiment [6], the remaining activity is 89.1% (inactive).
`O=C(O)c1cn(C2CC2)c2cc(N3CCNCC3)c(F)cc2c1=O`: the inhibition in experiment [7] stood at 8.05%. Besides, the score in experiment [8] turned out to be 1.22. Moreover, the cytochrome c release ratio in experiment [9] is 1.03. The outcome in experiment [1], in experiment [2], in experiment [13], in experiment [3], in experiment [14] and in experiment [12] was inactive.
As for `Clc1ccccc1CN1CCc2sccc2C1`, the z-score in [11] is 0.918 (inactive). In addition, the compound was called inactive in experiment [1], in experiment [2], in experiment [13], in [3], in experiment [14] and in experiment [12].
On to `O=C(NCC1CCCCN1)c1cc(OCC(F)(F)F)ccc1OCC(F)(F)F` (centres undefined), for which, in experiment [10], the period change is 0.075 h (inactive). In addition, in [6], the remaining activity was 117% (inactive). The compound was classed as inactive in experiment [1], in experiment [2], in [13], in experiment [3], in experiment [14] and in experiment [12].
Regarding `C[N+]1(C)CCC(OC(=O)C(O)(c2ccccc2)C2CCCC2)C1` (centres undefined), the z-score in experiment [11] is -0.121 (inactive).
As to `O=S(=O)(c1cccc2cnccc12)N1CCCNCC1`, the remaining activity in [6] was 109% (inactive). Further, the result in experiment [1], in experiment [2], in [13], in experiment [3], in experiment [14] and in experiment [12] was inactive.
With `CC(C)n1c(/C=C/[C@@H](O)C[C@@H](O)CC(=O)O)c(-c2ccc(F)cc2)c2ccccc21`, in [15], the SSMD worked out at 2.42, the cell count worked out at 6600 and the plate-normalised HSF1 focus index was 1.13 (inactive).
For `CC(C)(C)c1ccc(C(O)CCCN2CCC(C(O)(c3ccccc3)c3ccccc3)CC2)cc1` (centres undefined), the inhibition in experiment [7] is 70.6%; in experiment [4], -3% (inactive). Further, the score in [8] is 0.48. In addition, in experiment [9], the cytochrome c release ratio was determined as 4.87. For the same compound, the period change in experiment [10] is 0.22 h (inactive). Besides, the fluorescence ratio (interference) in [5] is 0.9 (inactive).

The term AC50 denotes the concentration at which the activity in the assay is half-maximal. What is called inhibition is the drop in the measured response relative to a control, in per cent. In general, remaining activity refers to the signal under treatment as a percentage of the control signal.
